Among all 340,000 compounds or so, about 2,100 (0.62%) were called active.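 The calls were made as follows: active = first-screen hits whose inhibition reached a set limit at any dose in the follow-up dose series; inconclusive = inhibition above the set first-screen limit but never retested; inactive = the rest.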 Not all results are given here. Measured potencies and affinities stand elsewhere.
biological target: Rac GTPase-activating protein 1 (Homo sapiens) (UniProt Q9H0H5); assay: blockers of MgcRacGAP-driven Rac1 GTP hydrolysis – biochemical, ADP Hunter fluorescence, primary and confirmatory, confirmation (AID 624330); settings: MgcRacGAP-stimulated Rac1 GTP hydrolysis, at 30 µM, active compounds read high, GST-tagged Rac1 F28L mutant substrate;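 also: fluorescence reports GDP produced by GAP-driven GTP hydrolysis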
Sequence (Q9H0H5 whole entry, looked up): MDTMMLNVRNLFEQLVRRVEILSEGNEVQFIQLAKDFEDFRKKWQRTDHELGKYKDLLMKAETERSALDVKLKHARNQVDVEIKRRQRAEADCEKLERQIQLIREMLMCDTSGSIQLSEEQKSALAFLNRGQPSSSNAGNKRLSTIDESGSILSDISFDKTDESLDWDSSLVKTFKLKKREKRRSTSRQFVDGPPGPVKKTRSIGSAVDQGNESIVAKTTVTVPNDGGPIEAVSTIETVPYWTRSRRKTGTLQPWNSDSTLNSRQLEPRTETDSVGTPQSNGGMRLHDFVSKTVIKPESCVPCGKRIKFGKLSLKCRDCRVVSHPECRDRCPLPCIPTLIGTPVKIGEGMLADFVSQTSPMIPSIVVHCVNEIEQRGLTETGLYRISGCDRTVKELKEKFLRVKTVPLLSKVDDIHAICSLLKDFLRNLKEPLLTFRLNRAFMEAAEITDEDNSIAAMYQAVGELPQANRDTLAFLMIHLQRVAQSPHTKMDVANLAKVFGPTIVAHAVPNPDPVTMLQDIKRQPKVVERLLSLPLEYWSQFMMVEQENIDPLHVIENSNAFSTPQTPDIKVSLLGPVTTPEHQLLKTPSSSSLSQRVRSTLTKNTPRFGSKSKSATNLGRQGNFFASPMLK

inhibition, inactive:
CCCCn1c(N)c(N(CC(C)C)C(=O)CCNC(=O)c2ccccc2Cl)c(=O)[nH]c1=O 6.4%
CCOc1cc(C(=S)N2CCOCC2)ccc1OS(=O)(=O)c1ccc(OC)cc1 3.51%
C[C@@H]1CN([C@H](C)CO)C(=O)CCCn2nncc2CO[C@H]1CN(C)S(=O)(=O)c1ccc2ccccc2c1 12.9%
CCCCNC(=O)Cn1cnc2c(cnn2-c2ccc(C)cc2)c1=O 6.17%
Clc1nssc1=Nc1ccccc1 13.8%
Clc1ccc(N=c2ssnc2Cl)cc1 14.7%
O=C(N/N=C/c1ccc([N+](=O)[O-])o1)c1cc(-c2cccc(Br)c2)nc2ccccc12 -2.15%
C/C(=N\N=c1/sc2ccccc2n1C)c1ccc(N2CCOCC2)cc1 6.81%
Cn1c(=Nc2ccc(N3CCOCC3)cc2)ccc2ccccc21 16.1%
O=[N+]([O-])c1cccc(-c2ccc(C(=S)N3CCN(c4ccc(F)cc4)CC3)o2)c1 5.79%
CN(C)c1ccc2nsnc2c1[N+](=O)[O-] 7.42%
Cc1ccc2nsnc2c1NC(=O)c1ccc([N+](=O)[O-])cc1 14.4%
Brc1ccc(-c2cn3c(n2)SCC3)cc1 15.1%
Cc1ccc(-c2cn3c(n2)SCC3)cc1 14.4%
CCCCNc1c(-c2ccc(SC3CCCCC3)c(OC)c2)nc2ccc(C)cn12 2.06%
O=C(Nc1ncccn1)C1c2ccccc2Oc2ccccc21 2.37%
COc1ccc2nnc(-c3ccccc3)n2n1 10.9%
COC(=O)c1ccc(Oc2ccc3nnc(C)n3n2)cc1 -0.14%
CC(=O)Nc1ccc2sc(NC(=O)CN3CCOCC3)nc2c1 7.43%
CCCCc1cc(=O)oc2cc(OCC(=O)Nc3ccccn3)ccc12 11.4%
Cc1ccn2c(C(C)O)nnc2c1 (stereo not given) 11.7%
c1ccn2c(Cc3nnc4ccccn34)nnc2c1 3.25%
Cc1ccn2c(=O)cc(C)nc2c1 -1.02%
Cc1cccn2c(N)c(-c3ccccc3)nc12 7.39%
CSc1nc(=O)n2cccc(C)c2n1 0.29%
Fc1ccc(-c2nnc3ccccn23)cc1 0.86%
O=C(CCC(=O)N1CCOCC1)NCCc1ccccc1 0.87%
CCN(CC(=O)Nc1ccc(NC(C)=O)cc1)C(=O)c1ccc2c(c1)S(=O)(=O)N=C1CCCCCN12 1.15%
CCOc1ccccc1NC(=S)N1CCCCCC1 5.32%
CCOC(=O)/C(C#N)=C1/C=CN(Cc2ccccc2)C=N1 6.15%
CCOC(=O)C(C#N)=C1CCN(Cc2ccccc2)CC1 11.1%
CCCCN1C(=O)/C(=C(/C#N)C(N)=O)c2ccccc21 10.6%
CCOC(=O)/C(C#N)=C1/C=Cc2ccccc2N1CC 12.8%
Cc1ccc(C(=O)NC(NCc2ccco2)C(Cl)(Cl)Cl)cc1 (stereo not given) 2.01%
O=C(NCCCN1CCCC1)c1ccc2c(c1)N(Cc1ccccc1)CCS2 -3.35%
O=C(COC(=O)CCc1c[nH]c2ccccc12)NCc1ccccc1 4.56%
COCCNC(=S)N(Cc1cc2cc(C)ccc2n2nnnc12)C1CCCC1 1.01%
COc1ccc(C(=O)NC(=S)N(C)Cc2ccccc2)cc1Br 3.69%
Cc1nc2scc(C)n2c(=O)c1S(=O)(=O)N1CCN(c2ccc(F)cc2)CC1 5.64%
Cc1nc2scc(C)n2c(=O)c1S(=O)(=O)N1CCN(c2ccccc2)CC1 1.78%
O=CN(/C=C1\Sc2ccccc2C1=O)Cc1ccccc1 10%
Cc1sc2ncnc(Nc3ccccc3)c2c1C 4.64%
Cc1sc2ncnc(N/N=C/c3cccc(O)c3)c2c1C 20.2%
COc1ccc(/C=N/Nc2ncnc3sc(C)c(C)c23)cc1 11.8%
Cc1ccc(Nc2ncnc3sc(C)c(C)c23)cc1 18.3%
COCCOc1cc(NC(=O)CS(=O)(=O)CC(=O)N(C)C)c(Cl)cc1Cl -10.1%
O=C(Nc1cccc(Cl)c1)C1C2C=CC3(O2)C1C(=O)N(CCN1CCCCC1)C3C(=O)NC1CCCCC1 (stereo not given) 4.26%
CCN(CC)C(=O)CN(c1ccc(C)cc1)S(=O)(=O)c1ccc(SC)cc1 3.34%
COc1ccc(C2CC(=O)Nc3ccccc3S2(=O)=O)cc1OC (stereo not given) 11.4%
O=C(Nc1cccc(C(=O)Nc2ccccc2F)c1)c1ccccc1 -9.87%
CN(C)c1ccc(/C=C/C(=O)c2cccnc2)cc1 10.2%
CN(C)c1ccc(/C=C/c2ccncc2)cc1 16.4%
O=C(CSc1ccc2nnc(-c3cccnc3)n2n1)Nc1ccccc1C(F)(F)F 6.49%
Oc1ccc(Cl)cc1C=Nc1ccccc1Br 4.11%
Oc1cccc(C=Nc2cccc3ccccc23)c1O -2.71%
Oc1ccc(Cl)cc1/C=N/c1nccs1 3.22%
OCC(CO)(CO)N=Cc1cc(Br)ccc1O 8.85%
CCN(CC)c1ccc(N=Cc2cc(Br)ccc2O)cc1 10.9%
Cc1cccc(C=Nc2ccc3c(c2)oc2ccccc23)c1O 25.6%
COc1ccccc1-c1nnc(SCC(=O)Nc2ccc(S(N)(=O)=O)cc2)n1C 7.69%
C[C@H](CO)N1C[C@H](C)[C@H](CN(C)C(=O)Nc2ccc(C(C)(C)C)cc2)OCc2cnnn2CCCC1=O -5.61%
COc1ccc(OC)c(S(=O)(=O)NCC(=O)NC2CCCc3ccccc32)c1 (stereo not given) 6.06%
O=C(Nc1ccc2c(c1)OCO2)C1CCCN1C(=O)OCc1ccccc1 (stereo not given) 6.44%
C=CCN(CC=C)CCOc1ccc(OC(C)C)cc1 26.4%
COc1ccc2nc(C)cc(SCC(=O)N/N=C/c3ccc(O)cc3O)c2c1 17.7%
COc1ccc2nc(C)cc(SCC(=O)N/N=C/c3ccccc3)c2c1 5.43%
COc1ccc2c(c1)c(C(=O)N/N=C/c1cccc(O)c1)c(C)n2C 16.9%
COc1ccc2c(c1)c(C(=O)N/N=C/c1ccc(OC)c(OC)c1)c(C)n2C -2.93%
CC(=O)Nc1c2c(nn1-c1ccc(Cl)cc1)CSC2 2.25%
O=C(CCc1ccccc1)NNC(=O)COc1ccccc1 11.8%
Cc1ccc2ccc(C(Nc3cccc(C(F)(F)F)c3)c3cccnc3)c(O)c2n1 (stereo not given) 10.8%
COc1cc(CCC(=O)OCC(=O)N(CCC#N)c2ccccc2)cc(OC)c1OC 7.7%
COc1cccc(CNCCO)c1OCc1ccccc1Cl 9.99%
COc1cc(CNc2ccc3[nH]c(=O)[nH]c3c2)ccc1OCc1ccc(C)cc1 16.9%
COc1cccc(CNc2ccc3[nH]c(=O)[nH]c3c2)c1OCc1ccc(F)cc1 26.2%
CCOc1cc(CNc2ncn[nH]2)ccc1OCC(=O)NC(C)(C)C 1.46%
Oc1ccc(NCc2ccccc2OCc2ccccc2)cc1 11.9%
COc1cc(CNc2ncn[nH]2)ccc1OCc1cccc(C)c1 8.87%
CCOc1cc(CNC)ccc1OCC(=O)NC(C)(C)C 2.12%
Cc1ccc(NCc2ccccc2OCc2ccccc2F)cc1 11.5%
COc1ccc(C(=O)Nc2ccncc2)c(OC)c1 13.1%
Cn1cc(C(=O)C(=O)NC2CCCCC2)c2ccccc21 10%
COc1ccc(C(CNC(=O)c2ccc(NS(=O)(=O)c3ccc(F)cc3)cc2)N2CCOCC2)cc1 (stereo not given) 4.8%
CN(CC(=O)Nc1ccc(F)c(F)c1F)C(=O)CN1C(=O)NC2(CCCC2)C1=O 9.6%
CCOC(=O)c1cc2ccc3ccccc3c2oc1=O 8.31%
Cc1ccc2c(c1)nnn2C1CCN(CC(=O)NNC(=O)c2ccco2)CC1 0.28%
CCOc1cccc(CNc2ccc(O)cc2)c1OCc1ccccc1Cl 29.3%
CCOc1cccc(CNc2ccc(O)cc2)c1OCc1ccc(Cl)cc1 19.5%
CCCCCCN1C[C@@H](O)[C@H](n2cc(-c3ccc(F)cc3)nn2)C[C@@H]1c1ccc(C)cc1 6.07%
CNCc1c(OCc2ccccc2F)ccc2ccccc12 -6.3%
O=C1/C(=C/c2ccco2)CCc2ccccc21 8.52%
O=C1CNC(=O)/C(=C/c2ccco2)N1 14.3%
O=C1/C(=C\c2ccco2)NC(=S)N1c1ccccc1 21.9%
O=C1NC(=O)/C(=C/c2ccco2)N1 11%
O=C1C(=Cc2cccs2)C(=O)c2ccccc21 4.2%
O=C1CNC(=O)/C(=C/c2cccs2)N1 0.05%
O=C1/C(=C\c2ccco2)CCC/C1=C\c1ccco1 38.4%
O=C1/C(=C\c2ccco2)SC(=S)N1c1ccccc1 23.6%
O=C(NCc1cccc(Cl)c1)c1ccc(CS(=O)Cc2ccccc2Cl)o1 (stereo not given) -7.5%
C[C@@H]1CCCCO[C@H](CN(C)C(=O)Nc2ccc3c(c2)OCO3)[C@H](C)CN([C@@H](C)CO)C(=O)c2cc(NS(=O)(=O)c3ccc(Cl)cc3)ccc2O1 10.2%

Source: PubChem BioAssay AID624330 (Southern Research Specialized Biocontainment Screening …, 2012)
